Our source for the Potency and activity change, negative = inhibition values is PubChem BioAssay AID893 (National Center for Advancing Translational Sciences (NCATS), 2007).

The structures appear in SMILES notation. Screen size: about 75,000 compounds; about 5,700 (7.6%) were called active. Not shown: some 7% with an inconclusive outcome. Calls follow the shape of the dose curve; as a rule, active = well fitted inhibition curve with a large enough effect; inconclusive = small, poorly fitted or top-dose-only effect; inactive = no such curve, though single readings can be large or run the other way. The entries come from a sample that favours actives as a whole. Where a call stands in place of a potency, no number is given.
Potency is read from the fitted curve at half-maximal effect.

The target in the test is 3-hydroxyacyl-CoA dehydrogenase type-2 (Homo sapiens) (UniProt Q99714). Put plainly: qHTS Assay for Inhibitors of HSD17B4, hydroxysteroid (17-beta) dehydrogenase 4.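 Also: the protocol describes HADH2 (HSD17B10) and not the HSD17B4 of the title; nearly all actives have a fitted effect of over 70% in size.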 The note with it: recombinant HSD17B10, NADH fluorescence kinetic; series mostly up to 57.1 µM. In short, it runs like this: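 20 nM HADH2, pH 9.0 Tris/Tween; cpd preinc 15 min RT; start w/ 1 mM NAD+ + 90 uM b-hydroxybutyryl-CoA; kinetic fluor ex360/em450 q30s x 4 min; delta last-first.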
For orientation: Quantitative high-throughput screening tests each substance at several concentrations.
Regarding `Nc1nc2nc(Cl)[nH]c2c(=O)[nH]1`, the Potency result was “inactive”.

Turning to `CC(Nc1nc(N2CCCC2)nc2ccccc12)c1ccccc1` (stereo not drawn), the Potency is 31.6 µM (active).

Take `COc1ccc(C2N=C(N)N=C(N)N2c2ccccc2)cc1OC` (stereo not drawn): the Potency result was “inactive”. The same measure, in the same setting: the entry for `O=C(CNS(=O)(=O)c1ccc(Br)s1)NCc1ccc2c(c1)OCO2` is “inactive”; for `C[C@H]1O[C@@H](CC(=O)O)Cc2c1c(O)c1c(O)cc(-c3cc(=O)c4c(=O)c5c(c(=O)c=4c3=O)C[C@H](CC(=O)O)O[C@@H]5C)c(O)c1c2O` it is 3.98 µM (active); for `CCNC(=O)N1CCNC(=O)C1CC(=O)Nc1ccc(C(=O)OCC)cc1` (stereo not drawn) it is “inactive”. `CC(=O)NC1=NC(=O)CS1`: the Potency result was “inactive”.

For `CNC(=O)c1ccc2nc(NC(C)=O)sc2c1`, the Potency entry is “inactive”. For `O=C1CC(c2ccccc2)C(=O)N1c1cccc(O)c1` (stereo not drawn), the Potency entry was “inactive”. Still for that read-out and setting: the entry for `Cc1cc(C)cc(OCc2nnc(SCC(=O)Nc3ccccc3)o2)c1` is “inactive”. In the case of `COC(=O)c1cc(S(=O)(=O)NC2CCN(Cc3ccccc3)CC2)cn1C`, the Potency entry is “inactive”.

On to `O=C(C1CCCO1)N(Cc1ccccc1)c1ccccc1` (stereo not drawn), for which the Potency entry was “inactive”. The same measure, in the same setting: as for `COc1ccc(OC)c(Nc2nc(-c3ccc(O)c(O)c3)cs2)c1`, the figure is 7.94 µM (active); as for `CCOc1ccc2cc(C#N)c(SCC(=O)OC)nc2c1`, “inactive”. Same read-out and setting: the entry for `CCOC(=O)CNC(=O)CSc1nnc(-c2cccc(OC)c2)n1CC` is “inactive”; for `CSc1ccc(Cl)c(C(=O)OCC(=O)N2CC(C)OC(C)C2)c1` (stereo not drawn) it is “inactive”. The same measure, in the same setting: the figure for `Cc1nc(-c2ccc(NC(=O)c3cccs3)cc2)cs1` is 25.1 µM (active); for `CCn1nnc(NC(=O)c2cc(Cl)c(OC)c(Cl)c2)n1` it is “inactive”.

On to `CC(=O)Nc1ccc(S(=O)(=O)N2CCCC2C(=O)O)cc1` (stereo not drawn), for which the Potency entry is “inactive”. Same read-out and setting: as for `CCOC(=O)c1c(CN2CCOCC2)n(-c2ccccc2)c2ccc(O)cc12`, the entry is “inactive”. Still for that read-out and setting: the entry for `CCCCc1c(O)nc2n(c1=O)CCS2` is “inactive”. For the compound `CC1(C)CN=C(N2CCN(c3ncnc4sc5c(c34)CCCC5)CC2)S1`, the Potency result was “inactive”. Same read-out and setting: as for `c1ccc(Nc2nc(-c3ccncc3)cs2)nc1`, the entry is “inactive”; as for `Cc1nc2c(C(=O)NCc3ccc4c(c3)OCO4)c[nH]n2c(=O)c1Cc1ccccc1F`, 31.6 µM (active). Turning to `CCOC(=O)C1C(=O)NC(N2CCN(c3ccccc3)CC2)=NC1c1ccco1` (stereo not drawn), the Potency entry was “inactive”. As for `CC(C)Cn1c(CCC(=O)O)ccc1-c1cccs1`, the Potency is 31.6 µM (active). The same measure, in the same setting: as for `O=C(Nc1nc(-c2ccc3c(c2)OCO3)cs1)c1ccncc1`, the entry is “inactive”; as for `O=C(O)c1ccc(NC(=O)c2cccs2)cc1`, “inactive”. On the same count and under the same terms, as for `CC1(C)CC(=O)NC=C(c2ccccc2)C1`, the entry is “inactive”. The same measure, in the same setting: the entry for `Cn1c(=O)c(CCc2ccccc2)nc2cnc(Nc3ccccc3)nc21` is “inactive”; for `Cc1nc2cnc(N3CCN(C)CC3)nc2n(C[C@H]2CCCO2)c1=O` it is 31.6 µM (active); for `CCOC(=O)CCCNC(=O)CN1C(=O)NC(CCc2ccccc2)C1=O` (stereo not drawn) it is “inactive”.

Regarding `CC1OC(OCC2OC(Oc3c(-c4ccc(O)c(O)c4)oc4cc(O)cc(O)c4c3=O)C(O)C(O)C2O)[C@@H](O)C(O)C1O` (stereo partly drawn), the Potency entry was “inactive”. Consider `Clc1ccc(C2[C@H]3CN(CC4CCCCC4)[C@H](c4ccccc4)C34CC2(c2cccnc2)C4)cn1` (stereo partly drawn), for which the Potency entry is “inactive”.

Take `Cc1ccc(NC(=O)c2cccc(N(C)C)c2)cc1NC(=O)c1ccc(O)cc1`: the Potency was 31.6 µM (active). On the same count and under the same terms, the figure for `COc1ccc(CC(=O)Nc2ccc(-c3nnc(-c4ccc(C)cc4)o3)cc2)cc1` is 2.51 µM (active). On the same count and under the same terms, as for `COC(=O)[C@H](C(C)C)n1c(C)c(C(C)=O)c(C(C)=O)c1C`, the entry is “inactive”; as for `O=C(c1cccc(C(=O)N2CCN(c3ccc(F)cc3)CC2)c1)N1CCN(c2ccc(F)cc2)CC1`, “inactive”; as for `CCOC(=O)c1c(NC(=O)CCC(=O)NCc2ccco2)sc2c1CCCC2`, “inactive”.

Take `CCCCNc1nc(C)nc2c1nc(-c1ccccc1)n2CCCCN(CC)CC`: the Potency was 25.1 µM (active). Same read-out and setting: the entry for `O=C1C(c2ccccn2)=[N+]([O-])c2ccccc21` is “inactive”; for `CCOC(=O)N1CCC(NC(=O)COc2cc(=O)n(C)c3ccccc23)CC1` it is “inactive”; for `CCOC(=O)c1cc(-c2ccc(Cl)s2)nc2c1c(C)nn2C` it is 31.6 µM (active). `Fc1ccc(-c2nnc3sc(-c4ccc5c(c4)OCO5)nn23)cc1`: the Potency result is “inactive”. Turning to `COc1ccc(Br)c2c1C[C@H](C(=O)O)CC2`, the activity change, negative = inhibition is 7.09% [at 11.4 µM] (inactive).

On to `O=C1Nc2c(Br)cc(Br)cc2C1(O)N1CCOCC1` (stereo not drawn), for which the Potency result was “inactive”. In the case of `O=c1cnc2cnc(Nc3ccccc3)nc2n1Cc1ccc(F)cc1`, the Potency entry is “inactive”. Consider `COc1cccc(OCCOc2cccc(/C=N/n3cnnc3)c2)c1`, for which the Potency result is “inactive”. The same measure, in the same setting: the entry for `Cc1c(C)c2cc3c4c(oc3c(C)c2oc1=O)CCCC4` is “inactive”. The same measure, in the same setting: the entry for `CC(C)OC(=O)CN1C(=O)c2ccccc2C1=O` is “inactive”. Take `CCC(c1nnnn1Cc1ccccc1)N(Cc1cc2cc(OC)ccc2[nH]c1=O)CC1CCCO1` (stereo not drawn): the Potency result was “inactive”. Turning to `CCOC(=O)c1cc(C)sc1NC(=O)C1CCC1`, the Potency entry is “inactive”. Regarding `C/C(CCN1CCc2nc(-c3ccccc3)c(-c3ccccc3)cc2C1)=N\O[C@@H](C)c1cn([C@@H]2COC[C@@H]2O)nn1`, the activity change, negative = inhibition is 2.35% [at 11.4 µM] (inactive).

Regarding `Cc1ccc(S(=O)(=O)N(C)CC(=O)N2CCc3ccccc32)cc1`, the Potency entry was “inactive”. As to `CC1(C)Cc2cccc(OCC(=O)Nc3nccs3)c2O1`, the Potency entry was “inactive”.

As to `COc1cccc(-n2c(Cc3cc(=O)[nH]c(=O)[nH]3)nnc2SCC(=O)Nc2ccccc2)c1`, the Potency entry is “inactive”. Consider `COCCn1c(=O)c(-c2cc(F)cc(F)c2)nc2cnc(N3CCNCC3)nc21`, for which the Potency was 25.1 µM (active). Take `CC(C(=O)N1CCOCC1)N1c2cccc3cccc(c23)S1(=O)=O` (stereo not drawn): the Potency was 31.6 µM (active). On the same count and under the same terms, the entry for `O=C1c2ccccc2-c2ncnc3c(N4CCOCC4)cc(N4CCOCC4)c1c23` is “inactive”; for `CCn1cc(C(=O)NC2CCCCCC2)c(=O)c2cc(S(=O)(=O)N3CCCCC3)ccc21` it is “inactive”; for `Cc1ccc(C(=O)NCCNS(=O)(=O)c2ccccc2)cc1` it is “inactive”. On the same count and under the same terms, as for `COc1cc2cc(CN(CCN3CCCC3)C(=O)Nc3ccccc3Cl)c(=O)[nH]c2cc1OC`, the figure is 25.1 µM (active); as for `O=C(Nc1cccc(F)c1)N1CC2(CCN(C(=O)c3cnccn3)CC2)C1`, “inactive”; as for `C=CCSc1nc2ccccc2[nH]1`, “inactive”. Still for that read-out and setting: as for `CCN1CCCC1CNC(=O)Cn1cnc2ccc(S(=O)(=O)N3CCC(C)CC3)cc2c1=O` (stereo not drawn), the entry is “inactive”; as for `Clc1ccc(CSc2nnc([C@@H]3CCCN3)o2)cc1`, “inactive”. On to `O=c1c2ccccc2oc2nc3n(c(=O)c12)CCCS3`, for which the Potency is 25.1 µM (active). The same measure, in the same setting: as for `O=C(Oc1cc(OC(=O)c2ccccc2)c2c(c1)OC(c1ccc(OC(=O)c3ccccc3)c(OC(=O)c3ccccc3)c1)[C@@H](OC(=O)c1ccccc1)C2)c1ccccc1` (stereo partly drawn), the entry is “inactive”.
